Over roughly 33,000 sequences, “e-score” has its median near -0.037; the highest 2% begin near 0.34. Many of the other results were omitted from the sample, so the highest values are more common in it than they were.
What follows are sequences tested against T1, GST-Rok (full length) (Bacillus subtilis subsp. subtilis str. …, UniProt O34857 1-191) (assay: protein binding microarray; Rok is a gene silencer of Bacillus subtilis; high values mean tight binding). Details: protein: recombinant; tags: GST (pTH5325, pDEST15-Magic modified); dsDNA, one strand shown.
T1 sequence: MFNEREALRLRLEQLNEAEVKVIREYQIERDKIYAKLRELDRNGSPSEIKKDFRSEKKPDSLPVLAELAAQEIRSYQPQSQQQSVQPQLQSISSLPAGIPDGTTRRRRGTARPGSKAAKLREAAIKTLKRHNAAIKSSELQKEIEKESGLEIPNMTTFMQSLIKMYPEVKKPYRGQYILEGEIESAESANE
Procedure, shortened: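 Each has a 25-mer constant primer and a 35-mer variable part from a de Bruijn sequence of order 10, covering every non-palindromic 8-mer at least 32 times (palindromic 16). Preference for each 8-mer is given as a rank-based, unitless enrichment score (E-score). Its range runs from 0.5 (most favored) to −0.5 (most disfavored).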

In order of rising binding signal:
1. AAGCAAGG  -0.19 E-score
2. CCTTAATC  -0.174 E-score
3. CAGGACGG  -0.164 E-score
4. GAGCTCAC  -0.145 E-score
5. ACGCGGCA  -0.129 E-score
6. GGTGTCGA  -0.128 E-score
7. AAGTTGAG  -0.123 E-score
8. ACGCAGAG  -0.119 E-score
9. AGTGATTG  -0.118 E-score
10. CAGGAGAA  -0.111 E-score
11. GCTCCGGA  -0.102 E-score
12. ACCGGCAA  -0.0643 E-score
13. TTCCCCAA  -0.0604 E-score
14. GATGGGAA  -0.056 E-score
15. CAGAGTTA  -0.0506 E-score
16. ACATCTCG  -0.0379 E-score
17. CATTAGCA  -0.0362 E-score
18. GTGATTCA  -0.0295 E-score
19. TGATGCAA  -0.0283 E-score
20. CGCTGAGC  -0.0254 E-score
21. ACAGCGAT  -0.0187 E-score
22. AAACCCGT  -0.0147 E-score
23. CCTACTAA  -0.00507 E-score
24. AACTTCTT  -0.00379 E-score
25. CACGTCAA  0.00857 E-score
26. TCTTAAGA  0.00924 E-score
27. CTCCATTC  0.0472 E-score
28. GCTACAGC  0.0848 E-score
29. AGGAAGTA  0.0966 E-score
30. ACAGTGTC  0.114 E-score
31. TAGCTTCA  0.13 E-score
32. CGCGGTAA  0.147 E-score
33. CACTAATG  0.154 E-score
34. AACTAATC  0.158 E-score
35. AGGATTAG  0.158 E-score
36. AGATTACG  0.17 E-score
37. ACCTAATA  0.176 E-score
38. AATTTAAG  0.18 E-score
39. ATATGTTC  0.184 E-score
40. CTATGTAA  0.185 E-score
41. CTATGTAC  0.186 E-score
42. AATATAAC  0.193 E-score
43. ACTACTTC  0.193 E-score
44. CGTATATC  0.196 E-score
45. GCTACTAA  0.199 E-score
46. TCTACTCA  0.206 E-score
47. AATATTAT  0.208 E-score
48. CCTACTTC  0.211 E-score
49. CGCTATTA  0.211 E-score
50. GACTAATA  0.225 E-score
51. AATATAAT  0.228 E-score
52. AGTAGAAG  0.228 E-score
53. ATTAGAAA  0.233 E-score
54. AGTAACAT  0.242 E-score
55. GTAGAAGA  0.247 E-score
56. CGTACTTA  0.264 E-score
57. AGTAGAGA  0.265 E-score
58. AGTAGAAC  0.267 E-score
59. ACTGATAA  0.273 E-score
60. CACTAATA  0.277 E-score
61. ACTACTCA  0.281 E-score
62. ATTATAGG  0.285 E-score
63. CTATGTTA  0.285 E-score
64. ATATGTAA  0.286 E-score
65. AGTACTTG  0.297 E-score
66. AAGATATA  0.313 E-score
67. AGATGTAC  0.315 E-score
68. AACTAATT  0.32 E-score
69. AGTCAATA  0.322 E-score
70. ACTACTGA  0.323 E-score
71. AATATATG  0.33 E-score
72. AACTAATG  0.339 E-score
73. ATATGTAC  0.345 E-score
74. TACTAATA  0.346 E-score
75. AGTACTTA  0.349 E-score
76. TCTACTAA  0.353 E-score
77. AACTAATA  0.357 E-score
78. ACTACTAA  0.386 E-score
79. ATATGTAG  0.391 E-score
80. ATATGTTA  0.395 E-score
81. AATATATT  0.41 E-score
82. AATATATC  0.412 E-score
83. AGTAGAAT  0.42 E-score
84. AGTAGAAA  0.42 E-score
85. ACTACTTA  0.432 E-score
86. AATATATA  0.469 E-score
